Abeta rescue: compounds reversing amyloid beta toxicity in yeast; yeast expressing A-beta42, growth rescue, OD600, 48 h; response scale: 0% DMSO, 100% iron-clioquinol control; AID 1347071; 0.063% of 410,000 active; Potency, µM (series often up to 46.1 µM), most hits filed as activators; also: nearly all actives have a fitted effect of over 55% in size
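Yeast A-beta toxicity model in growth medium with pinned compounds, 48 h at 30 C; growth read as absorbance at 600 nm. Normalized to FeCl3/clioquinol equimolar mix (positive) and DMSO (negative).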
Chronic BCR inh: inhibitors of chronic active B-cell receptor signaling; 0.05% of 340,000 active; Potency, µM (doses to about 46.1 µM), inactives show at the highest dose activity change, negative = inhibition, usual class: inhibitors; ABC-DLBCL IkBa-CBG/CBR reporter, luminescence ratio, 4 h; active = well fitted inhibition curve with a large enough effect in the signal ratio, with a control signal flat, not every such curve was filed as active; inconclusive = small, poorly fitted or top-dose-only effect, or effect the other way, or a change in a side signal; the % refers to the signal ratio;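 also: plate controls were basal doxycycline-induced cells for no effect and cells given 10 µM MG132 for full effect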
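Concentration-response series (up to 46 uM) were applied to TMD8 dual-reporter cells for 4 h at 37C with doxycycline. Green/red ratio, after filter-overlap correction, defined %Activity; red signal alone was normalised to basal cells and zero luminescence.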
aSyn rescue: inhibitors of alpha-synuclein toxicity in yeast; Potency, µM (highest dose often 46.1 µM), for the others: top-dose growth rescue (activation), actives largely listed as activators; 0.14% of 370,000 active; Yeast expressing alpha-synuclein, growth rescue, BacTiter-Glo, 24 h; AID 652106; also: % of control where 0% means no effect; nearly all actives have a fitted effect of over 65% in size
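Galactose-induced alpha-syn yeast (OD600=0.02, raffinose-pregrown) + pinned cpd, 24 hr, 30 deg C; growth by BacTiter-Glo luminescence. Growth restoration scores as activation.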
uPA surface inh: inhibitors of cell surface uPA generation. cell surface uPA generation assay, qHTS. Potency, µM (doses to about 38.3 µM), without a hit: at the top dose activity change, negative = inhibition, hits mostly inhibitors. 0.31% of 330,000 active. AID 540303; active = well fitted inhibition curve with a large enough effect; inconclusive = small, poorly fitted or top-dose-only effect; inactive = no such curve, though single readings can be large or run the other way; tested in mouse RAW 264.7 cells; also: % is scaled to controls: 0 for no effect and ±100 for the full control effect; nearly all actives have a fitted effect of over 55% in size
FUS suppressor: suppressors of FUS proteinopathy in yeast; S. cerevisiae FUS-expressing, growth rescue, OD600, 24 h; Potency, µM (highest dose often 76.6 µM), hits mostly activators; 0.24% of 390,000 active; AID 1347120;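 also: plate controls were DMSO vehicle for no effect and reference control for full effect; nearly all actives have a fitted effect of over 55% in size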
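Quantitative HTS measuring growth restoration of FUS-toxic yeast. Galactose-induced cells (OD 0.005) were exposed 24hr at 30C to compounds at several concentrations, then absorbance at 600 nm was recorded.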
TDP43 rescue: rescues yeast growth from TDP-43 toxicity | Potency, µM (doses to about 46.1 µM), inactives show at the highest dose growth rescue (activation), usual class: activators | TDP-43 expressing yeast growth rescue, BacTiter-Glo, 24 h | 1.8% of 410,000 active; also: % of control where 0% means no effect; nearly all actives have a fitted effect of over 50% in size
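Galactose-induced TDP-43 yeast, OD600=0.02, compound pinned; 24 hr, 30 deg C; BacTiter-Glo luminescence for growth. Inhibitors of TDP-43 toxicity read as activators.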
Starred values were filed as active, the others as inactive; i = inactive; ? = inconclusive; . = no result shown; [ ] = dose if it differs, or a comment. This is a sample that favours compounds with a hit; in the whole collection about 2.3% have one here. Unless noted, calls follow the shape of the dose curve; as a rule, active = well fitted curve in the direction sought with a large enough effect; inconclusive = small, poorly fitted or top-dose-only effect, or another doubt; inactive = no such curve, though single readings can be large; an effect the other way counts as inactive or inconclusive. Potency is read from the fitted curve at half-maximal effect.

SMILES	Abeta rescue	Chronic BCR inh	aSyn rescue	uPA surface inh	FUS suppressor	TDP43 rescue
CC(=O)N1CCN(c2ccc(NC(=O)C(C)Oc3ccc(Cl)cc3Cl)cc2)CC1 (stereo unspecified)	i	?	3%	-4%	?	11µM*
CC(C)c1ccc(C(=O)NN2CCOCC2)cc1	i	3%	4%	4%	i	19%
COc1ccccc1-c1nnc(SCC(=O)O)n1-c1ccccc1	i	8%	-4%	5%	i	-18%
COc1ccc(-c2noc(=O)n2Cc2ccc(C#N)cc2)cc1	i	4%	-2%	2%	i	17%
COc1ccccc1C1CCN(C(=O)c2cccs2)CC1	i	0%	-3%	0%	i	13µM*
CN(Cc1ccccc1)C(=S)NC(=O)c1ccc(-c2ccccc2)cc1	i	?	9%	-4%	i	2%
O=C(/C=C/c1c(F)cccc1Cl)c1ccc(O)cc1	?	?	?	?	i	7.9µM*
O=C(Nc1cccc(OC(F)(F)F)c1)C1Cc2c(-c3ccc(Cl)cc3)ccnc2O1 (stereo unspecified)	i	.	?	.	i	21%
O=C(Nc1cccc(OC(F)(F)F)c1)c1cccc2c(-c3cccnc3)coc12	i	.	-16%	.	?	32µM*
COC(=O)NNC(=O)COc1ccc2ccccc2c1Br	i	?	0%	3%	.	?
CC(C)(C)n1nc(-c2ccc(Cl)cc2)c2c(N)ncnc21	i	?	2.5µM*	-15%	i	-46%
O=C(NC(=S)NCc1ccccc1)c1ccccc1F	i	13%	.	1%	i	?
CC1(C)Cc2ccccc2C(=NC(Cc2ccccc2)C(=O)O)N1 (stereo unspecified)	i	-2%	-5%	5%	i	6%
CCCCNC(=O)c1nn(C)c2c1CSc1ccccc1-2	i	.	.	.	i	35µM*
O=C(O)c1ccc(N2N=C(c3ccccc3)CC2c2ccccc2)cc1 (stereo unspecified)	i	?	0%	-23%	i	13µM*
CCN1/C(=C\c2ccc3cc(C)ccc3[n+]2CC)Sc2cc(C)c(C)cc21	i	5%	-67%	?	i	-93%
CCOC(=O)C1CCN(C(=O)CCc2c(C)nc3cc(-c4ccccc4)nn3c2C)CC1	i	?	2%	1%	i	18µM*
CCOC(=O)C1CCCCN1C(=O)CCc1c(C)nc2cc(-c3ccccc3)nn2c1C (stereo unspecified)	i	?	3%	-7%	i	?
Cc1cccc(C)c1OC(=O)CSc1nnc(CNC(=O)c2ccccc2)o1	i	.	.	.	i	1%[9.22 µM]
COCCCN(C(C)=O)c1nc(-c2ccc(OC)cc2)cs1	i	?	-6%	-10%	i	11µM*
CCN(CC)CCCNc1sc(S(=O)(=O)c2ccccc2)nc1S(=O)(=O)c1ccc(Cl)cc1	i	.	.	.	i	25%
COC(=O)C1=C(C)NC(C)=C(C(=O)OCC(C)C)C1c1ccccc1[N+](=O)[O-] (stereo unspecified)	i	.	-4%	?	i	35µM*
O=C(O)c1ccc(CSc2nnc(-c3ccccc3)n2-c2ccccc2)cc1	i	8%	16%	3%	i	0%
COC(=O)C1(C)CCCC2(C)c3cc(OC)ccc3C(=O)C(Br)C12 (stereo unspecified)	i	.	-4%	.	?	25µM*
Cn1c(=O)c2cc(NC(=S)NC3CCCCC3)ccc2n1Cc1ccc(F)cc1	i	.	0%	.	i	28%
SMILES	Abeta rescue	Chronic BCR inh	aSyn rescue	uPA surface inh	FUS suppressor	TDP43 rescue
CCOc1ccc(CCN2C(=S)N([C@@H](Cc3ccccc3)CN3CCCC3CN3C(=S)NC[C@@H]3Cc3ccccc3)C[C@@H]2Cc2ccc(O)cc2)cc1 (stereo partly specified)	i	.	-27%	.	11µM*	-23%
O=C(Nc1ccccc1)N1CCC(c2ccccc2)C1 (stereo unspecified)	i	?	-5%	-11%	i	28%
Cc1[nH]c2ccc(C(=O)N3CCN(c4ccccc4Cl)CC3)cc2c1C	i	-5%	18µM*	-1%	i	20µM*
COC(=O)CCC(=O)Nc1ccc(NC(C)=O)cc1	i	-2%	10%	1%	i	9%
COc1ccc(CCNC(=O)c2oc3ccccc3c2C)cc1	i	-8%	-1%	-6%	i	38%
Cc1cccc(N(C)S(=O)(=O)c2ccc3[nH]cc(C(=O)N4CCOCC4)c(=O)c3c2)c1	i	-1%	-6%	18%	i	5%
Cc1ccc(C)c(CN2C(=O)c3ccccc3S(=O)(=O)c3ccc(C(=O)N4CCN(C)CC4)cc32)c1	i	?	7%	-18%	i	8%
CN(C(=O)c1ccc2c(=O)n3c(nc2c1)CCCCC3)c1cccc(Cl)c1	i	13%	12%	2%	i	18%
C[C@H](NC(=O)/C=C/[C@H]1O[C@@H](n2ccc(=O)[nH]c2=O)[C@H](O)[C@@H]1O)C(=O)O	i	.	-2%	.	i	21%
O=Cc1ccc(N2N=C(c3ccccc3)CC2c2ccccc2)cc1 (stereo unspecified)	i	3%	6%	-12%	i	14%
Cc1cccc(NC(=O)c2ccc([N+](=O)[O-])s2)c1C	?	?	2%	?	i	11µM*
COc1ccc(-c2n[nH]c(C)c2-c2cnn(-c3ccccc3)c2)c(O)c1	i	?	13%	2%	?	22µM*
Cc1nc2c(C(=O)NCCc3ccc(Cl)cc3)cnn2c(C)c1Cc1ccc(F)cc1	i	15%	.	.	32µM*	20µM*
CCOC(=O)CC(NC(=O)c1ccccc1)c1ccc(OC)cc1 (stereo unspecified)	i	-11%	3%	11%	i	6%[9.22 µM]
Cc1nn(Cc2ccc(F)cc2)c(C)c1NC(=O)c1cnn2c1NC(c1ccccc1)CC2C(F)(F)F (stereo unspecified)	i	12%	1%	.	?	3%
O=C(c1ccc(Cl)c(S(=O)(=O)N2CCOCC2)c1)N(Cc1ccco1)Cc1cccs1	i	5%	13%	1.1µM*	i	?
O=C(c1ccc(N2C(=O)c3ccccc3C2=O)cc1)N1CCN(S(=O)(=O)c2ccccc2F)CC1	i	.	3%	.	28µM*	?
CCOc1cc(/C=N\O)cc(Cl)c1OCC	i	-16%	-3%	1%	i	10µM*
Cc1ccc(C(=O)C2OC(=O)C(C)(C)C(=O)C2(C)C)cc1 (stereo unspecified)	i	3%	13%	9%	i	?

Screens: PubChem BioAssay, National Center for Advancing Translational Sciences (NCATS)
